# Many of the other results were omitted from the sample, so the strongest signals are more common in it than they were.
# What was measured:
# Test in all cases: glycan array binding signal (z-score within array); higher = stronger binding
# Conditions in all cases: glycan notation: IUPAC condensed, linker removed
# [1] = molecular target: Fuc(a1-2)Gal(b1-4)GlcNAc(b1-2)Man(a1-3)[Fuc(a1-2)Gal(b1-4)GlcNAc(b1-2)Man(a1-6)]Man(b1-4)GlcNAc(b1-4)[Fuc(a1-6)]GlcNAc
# Method in brief: (§1)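 Glycan array data were curated from 3228 arrays in the Consortium for Functional Glycomics database and kept only where the protein sequence was available. Glycan names were converted to IUPAC-condensed notation, and columns mapping to the same glycan were averaged. The binding signal is a within-array Z-score, averaged across arrays of the same protein sequence at different concentrations or buffers and across linkers. Negative Z-scores can be read as non-binding.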
# [2] = molecular target: Fuc(a1-2)[Gal(a1-3)]Gal(b1-3)GalNAc
# Method in brief: as §1
# [3] = molecular target: Fuc(a1-2)[Gal(a1-3)]Gal(b1-4)GlcNAc(b1-2)Man
# Method in brief: as §1
# [4] = molecular target: Fuc(a1-2)[GalNAc(a1-3)]Gal(b1-3)GalNAc(a1-3)[Fuc(a1-2)]Gal(b1-4)GlcNAc
# Method in brief: as §1
# [5] = molecular target: Fuc(a1-2)[GalNAc(a1-3)]Gal(b1-4)GlcNAc
# Method in brief: as §1
# [6] = molecular target: Fuc(a1-2)[GalNAc(a1-3)]Gal(b1-4)GlcNAc(b1-2)Man
# Method in brief: as §1
# [7] = molecular target: Fuc(a1-2)[GalNAc(a1-3)]Gal(b1-4)GlcNAc(b1-2)Man(a1-3)[Fuc(a1-2)[GalNAc(a1-3)]Gal(b1-4)GlcNAc(b1-2)Man(a1-6)]Man(b1-4)GlcNAc(b1-4)GlcNAc
# Method in brief: as §1
# [8] = molecular target: Fuc(a1-2)[GalNAc(a1-3)]Gal(b1-4)GlcNAc(b1-3)Gal(b1-4)GlcNAc
# Method in brief: as §1
# [9] = molecular target: Fuc(a1-2)[GalNAc(a1-3)]Gal(b1-4)GlcNAc(b1-3)Gal(b1-4)GlcNAc(b1-3)Gal(b1-4)GlcNAc
# Method in brief: as §1
# [10] = molecular target: Fuc(a1-3)[Gal(b1-4)]GlcNAc
# Method in brief: as §1
# Gal(a1-3)Gal = molecular target: Gal(a1-3)Gal
# Method in brief: as §1
# [11] = molecular target: Gal(a1-3)Gal(b1-3)[Fuc(a1-4)]GlcNAc(b1-2)Man(a1-3)[Gal(a1-3)Gal(b1-3)[Fuc(a1-4)]GlcNAc(b1-2)Man(a1-6)]Man(b1-4)GlcNAc(b1-4)GlcNAc
# Method in brief: as §1
# Gal(a1-3)Gal(b1-4)GlcNAc = molecular target: Gal(a1-3)Gal(b1-4)GlcNAc
# Method in brief: as §1
# [12] = molecular target: Gal(a1-3)Gal(b1-4)GlcNAc(b1-3)GalNAc
# Method in brief: as §1
# [13] = molecular target: Gal(a1-4)Gal(b1-3)GlcNAc(b1-2)Man(a1-3)[Gal(a1-4)Gal(b1-3)GlcNAc(b1-2)Man(a1-6)]Man(b1-4)GlcNAc(b1-4)GlcNAc
# Method in brief: as §1
# Gal(a1-4)Gal(b1-4)Glc = molecular target: Gal(a1-4)Gal(b1-4)Glc
# Method in brief: as §1
# [14] = molecular target: Gal(b1-3)GalNAc(b1-4)Gal(b1-4)Glc
# Method in brief: as §1
# [15] = molecular target: Gal(b1-3)GlcNAc(a1-3)Gal(b1-4)GlcNAc
# Method in brief: as §1
# [16] = molecular target: Gal(b1-3)GlcNAc(b1-3)Gal(b1-4)GlcNAc(b1-3)Gal(b1-4)GlcNAc(b1-2)[Gal(b1-3)GlcNAc(b1-3)Gal(b1-4)GlcNAc(b1-3)Gal(b1-4)GlcNAc(b1-6)]Man(a1-6)[Gal(b1-3)GlcNAc(b1-3)Gal(b1-4)GlcNAc(b1-3)Gal(b1-4)GlcNAc(b1-2)Man(a1-3)]Man(b1-4)GlcNAc(b1-4)[Fuc(a1-6)]GlcNAc
# Method in brief: as §1
# [17] = molecular target: Gal(b1-3)GlcNAc(b1-6)[Gal(b1-3)]GalNAc
# Method in brief: as §1
# Gal(b1-3)GlcNAc6S = molecular target: Gal(b1-3)GlcNAc6S
# Method in brief: as §1
# [18] = molecular target: Gal(b1-3)[Neu5Ac(b2-6)]GalNAc
# Method in brief: as §1
# Gal(b1-4)Gal = molecular target: Gal(b1-4)Gal
# Method in brief: as §1
# [19] = molecular target: Gal(b1-4)GlcNAc(b1-2)Man(a1-3)Man(b1-4)GlcNAc(b1-4)GlcNAc
# Method in brief: as §1
# [20] = molecular target: Gal(b1-4)GlcNAc(b1-2)Man(a1-3)[Gal(b1-4)GlcNAc(b1-2)Man(a1-6)]Man(b1-4)GlcNAc(b1-4)GlcNAc
# Method in brief: as §1
# [21] = molecular target: Gal(b1-4)GlcNAc(b1-2)[Gal(b1-4)GlcNAc(b1-4)]Man(a1-3)[GlcNAc(b1-4)][Gal(b1-4)GlcNAc(b1-2)[Gal(b1-4)GlcNAc(b1-6)]Man(a1-6)]Man(b1-4)GlcNAc(b1-4)GlcNAc
# Method in brief: as §1
binder,measurement,setting,value
"rCNL (Clitocybe nebularis), B2ZRS9 (protein) SITPGTYNITNVAYTNRLIDLTGSNPAENTLIIGHHLNKTPSGYGNQQWTLVQLPHTTIYTMQAVNPQSYVRVRDDNLVDGAALVGSQQPTPVSIESAGNSGQFRIKIPNLGLALTLPSDANSTPIVLGEVDETSTNQLWAFESVSAV",glycan array binding signal (z-score),[1],-0.116
same,glycan array binding signal (z-score),[2],-0.222
same,glycan array binding signal (z-score),[3],-0.215
same,glycan array binding signal (z-score),[4],2.47
same,glycan array binding signal (z-score),[5],3.08
same,glycan array binding signal (z-score),[6],3.12
same,glycan array binding signal (z-score),[7],4
same,glycan array binding signal (z-score),[8],3.46
same,glycan array binding signal (z-score),[9],3.25
same,glycan array binding signal (z-score),[10],-0.299
same,glycan array binding signal (z-score),Gal(a1-3)Gal,-0.297
same,glycan array binding signal (z-score),[11],-0.27
same,glycan array binding signal (z-score),Gal(a1-3)Gal(b1-4)GlcNAc,-0.098
same,glycan array binding signal (z-score),[12],-0.129
same,glycan array binding signal (z-score),[13],-0.187
same,glycan array binding signal (z-score),Gal(a1-4)Gal(b1-4)Glc,-0.261
same,glycan array binding signal (z-score),[14],-0.287
same,glycan array binding signal (z-score),[15],-0.21
same,glycan array binding signal (z-score),[16],-0.203
same,glycan array binding signal (z-score),[17],-0.215
same,glycan array binding signal (z-score),Gal(b1-3)GlcNAc6S,-0.226
same,glycan array binding signal (z-score),[18],-0.305
same,glycan array binding signal (z-score),Gal(b1-4)Gal,-0.215
same,glycan array binding signal (z-score),[19],-0.275
same,glycan array binding signal (z-score),[20],-0.13
same,glycan array binding signal (z-score),[21],-0.041

# Source: the supplement of paper PMC8728848
